Only some compounds are listed: those with a hit (about 1.5% of all), similar ones and a draw of the others.
MLLE-PAM2 inh: inhibitors of PABP1 MLLE–PAM2 peptide binding, primary screen, biochemical, fluorescence polarization, FITC-PAM2, GST-MLLE | AID 588489, 2011 | 360,000 tested, 0.36% active | Polyadenylate-binding protein 1 (Homo sapiens), P11940 | inhibition, % at 20 µM; in the data active = inhibition above about 35%, passing the limit was not always enough;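 also: plate controls were DMSO wells with GST-MLLE for no effect and wells lacking GST-MLLE protein for full effect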
eIF4H inh: human eIF4H binding inhibitors, primary screen, translation initiation inhibitor project, biochemical, uHTS, fluorescence polarization; Eukaryotic translation initiation factor 4H (Homo sapiens), Q15056; 290,000 tested, 0.94% active; AID 2012, 2009; eIF4H fluorescence polarization binding assay; inhibition, % at 35 µM;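 also: calls also rest on retests at 20 µM and on dose response follow-up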
PABP polyA inh: PABP poly(A) RNA binding inhibitors, primary screen, biochemical, fluorescence polarization, uHTS. 290,000 tested, 1% active. AID 2014, 2009. calls only at 35 µM;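 also: calls also rest on retests at 20 µM and on dose response follow-up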
eIF4E-4G inh: eIF4E–eIF4G protein interaction inhibitors, primary screen, biochemical, uHTS, TR-FRET, eIF4GI fragment; Eukaryotic translation initiation factor 4E (Mus musculus) + Eukaryotic translation …; TR-FRET eIF4E-eIF4GI(517-606) binding, 2 h; inhibition, % at 21.7 µM; 220,000 tested, 0.37% active;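 active = inhibition above about 30%, limit read from the data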;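 also: 0% = full FRET control wells and 100% = background wells lacking eIF4GI fragment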
Target sequence (P63073 whole entry, looked up, the tested form may be a part): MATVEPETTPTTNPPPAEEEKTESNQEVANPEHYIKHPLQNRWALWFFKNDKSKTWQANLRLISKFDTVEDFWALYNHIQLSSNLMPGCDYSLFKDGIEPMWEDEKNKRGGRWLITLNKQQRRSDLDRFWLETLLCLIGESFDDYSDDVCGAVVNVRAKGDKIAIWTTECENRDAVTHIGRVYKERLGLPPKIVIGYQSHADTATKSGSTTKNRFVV
Target sequence (Q04637 whole entry, looked up, the tested form may be a part): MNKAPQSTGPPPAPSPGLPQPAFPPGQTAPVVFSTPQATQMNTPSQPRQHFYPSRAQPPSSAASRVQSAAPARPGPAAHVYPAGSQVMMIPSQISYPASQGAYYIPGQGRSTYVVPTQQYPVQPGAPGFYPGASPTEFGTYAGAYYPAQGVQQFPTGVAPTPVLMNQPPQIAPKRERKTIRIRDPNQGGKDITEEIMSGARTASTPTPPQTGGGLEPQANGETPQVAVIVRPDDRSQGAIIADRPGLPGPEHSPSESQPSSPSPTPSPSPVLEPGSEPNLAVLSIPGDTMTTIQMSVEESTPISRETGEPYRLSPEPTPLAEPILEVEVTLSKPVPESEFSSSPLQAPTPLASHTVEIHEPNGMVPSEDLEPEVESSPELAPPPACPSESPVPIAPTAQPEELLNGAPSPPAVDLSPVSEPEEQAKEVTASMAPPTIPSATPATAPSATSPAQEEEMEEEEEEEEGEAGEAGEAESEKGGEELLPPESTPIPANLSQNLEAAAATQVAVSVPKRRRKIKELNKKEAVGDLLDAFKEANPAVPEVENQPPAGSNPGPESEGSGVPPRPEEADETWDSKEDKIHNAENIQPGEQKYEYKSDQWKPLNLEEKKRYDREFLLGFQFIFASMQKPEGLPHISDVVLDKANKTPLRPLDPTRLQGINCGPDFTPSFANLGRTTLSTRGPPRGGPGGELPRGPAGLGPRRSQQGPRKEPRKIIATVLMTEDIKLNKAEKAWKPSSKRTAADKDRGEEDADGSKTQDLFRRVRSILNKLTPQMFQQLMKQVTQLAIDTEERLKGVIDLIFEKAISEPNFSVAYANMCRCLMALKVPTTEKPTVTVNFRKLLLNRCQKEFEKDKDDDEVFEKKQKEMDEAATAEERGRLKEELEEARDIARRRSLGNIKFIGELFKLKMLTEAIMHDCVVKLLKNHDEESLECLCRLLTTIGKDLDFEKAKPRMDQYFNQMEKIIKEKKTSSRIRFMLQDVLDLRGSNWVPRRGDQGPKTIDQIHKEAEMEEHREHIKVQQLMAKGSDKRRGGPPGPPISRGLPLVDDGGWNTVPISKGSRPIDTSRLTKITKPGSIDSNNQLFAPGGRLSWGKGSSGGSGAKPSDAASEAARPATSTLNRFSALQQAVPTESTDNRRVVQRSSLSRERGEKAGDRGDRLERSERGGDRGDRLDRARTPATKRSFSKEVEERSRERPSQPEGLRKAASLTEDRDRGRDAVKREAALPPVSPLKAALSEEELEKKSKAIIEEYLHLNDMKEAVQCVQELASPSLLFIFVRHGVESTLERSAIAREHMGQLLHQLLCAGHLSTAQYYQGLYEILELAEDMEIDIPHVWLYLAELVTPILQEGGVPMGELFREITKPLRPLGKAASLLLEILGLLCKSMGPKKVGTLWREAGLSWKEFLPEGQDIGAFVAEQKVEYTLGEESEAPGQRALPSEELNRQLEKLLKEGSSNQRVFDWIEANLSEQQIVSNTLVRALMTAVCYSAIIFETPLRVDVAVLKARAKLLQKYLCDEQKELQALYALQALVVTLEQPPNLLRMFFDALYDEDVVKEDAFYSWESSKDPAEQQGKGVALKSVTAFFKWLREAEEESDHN
* marks the source's active call; other numbers are inactive results; i = inactive; ? = inconclusive; / = no result given; + = active, no number; ! = a repeat was not active; [ ] = another dose, or the depositor's remark. Unless noted, no rule for the calls is given here.

SMILES	MLLE-PAM2 inh	eIF4H inh	PABP polyA inh	eIF4E-4G inh
CSc1ccc(CNC(=O)C2CCC(=O)N(CC3CCCCC3)C2)cc1 (configuration not stated)	6.7	/	/	/
CC(NC(=O)c1ccccc1Br)c1nnc(SCC(=O)NC2=NCCS2)n1C (configuration not stated)	7.2	-13.2	i	/
CC(C)[C@H](NC(=O)Cc1ccccc1)C(=O)OCc1cc(=O)n2c(n1)sc1ccccc12	-14.6	75.4*	+	19.1
Cc1ccccc1-n1c2nc(=O)n(C)c(=O)c-2cc2ccccc21	-40.8	82.6	+	16.0
S=c1[nH]cc2cnccn12	69.5*	/	/	/
N=c1c(C(=O)NCc2ccccc2)cc2c(=O)n3ccccc3nc2n1Cc1ccco1	4.1	84.4*	+	/
O=C(CSc1nnc(CNC(=O)c2c(F)cccc2F)o1)NCc1ccc2c(c1)OCO2	17.8	/	/	/
Cc1ccc(C(=O)N/C(=C/c2ccco2)C(=O)OCN2C(=O)c3ccccc3C2=O)cc1	9.3	79.3*	i	7.2
COC(=O)C(N)Cc1ccc(O)c(O)c1 (configuration not stated)	3.8	-7.5	i	-0.8
CCN(c1ccccc1)S(=O)(=O)c1ccc(Cl)c(C(=O)Nc2ccncc2)c1	2.8	/	/	/
COc1cccc(N2CCN(C(=O)Cn3c(=O)oc4ccccc43)CC2)c1	5.1	-6.0	i	/
O=c1c(-c2ccccc2)n[nH]c2ccccc12	-5.9	-5.3	i	3.4
N#C/C(=C\c1ccc(Sc2ccc(Cl)cc2)o1)c1nc2ccccc2[nH]1	-45.0	58.4*	+	-1.4
CC1(C(=O)NCCc2c[nH]c3ccccc23)CCN1CC1CCCCC1 (configuration not stated)	3.3	/	/	/
Cc1cc2nn(-c3cccc4ccccc34)nc2cc1N	-5.7	5.0	i	7.3
COC(=O)c1cc(OC)c(OC)cc1NC(=O)CN1C(=O)c2ccccc2C1=O	-4.4	-5.2	i	5.2
CCN(CC)C(=O)CSc1nnc2nnc3cc(C)ccc3n12	39.6*	?	?	6.4
Cc1ccc([C@H]2C[C@H](O)[C@@H](n3cc(COC(=O)c4ccccc4)nn3)CN2Cc2cccs2)cc1	3.4	/	/	/
COc1cccc(C(NC(C)=O)c2nc(-c3ccc4ccccc4c3)cs2)c1 (configuration not stated)	9.8	/	/	/
CCOC(=O)Cn1c(=O)oc2cc(S(=O)(=O)NC(C)c3ccccc3)ccc21 (configuration not stated)	1.4	-0.1	i	-1.1
COc1ccc(/C=C2\C(=O)NC(=S)N2C(=O)c2ccc(F)cc2)cc1	-167.4	48.1	i	6.7
O=c1c(-c2ccccc2)coc2c(CN3CCCC3)c(O)ccc12	-6.9	-5.4	i	75.7*
O=C(COc1cc(Cl)ccc1Cl)Nc1ccc2[nH]c(=O)[nH]c2c1	-9.8	/	/	/
COc1cc(C2C3=C(Nc4nc(N)[nH]c(=O)c42)c2ccccc2C3=O)ccc1O (configuration not stated)	14.7	93.3*	+	0.8
Cc1ccc(S(=O)(=O)NC(=O)C2(C)CCN2C(=O)CC2CCCCC2)nc1 (configuration not stated)	3.8	/	/	/
SMILES	MLLE-PAM2 inh	eIF4H inh	PABP polyA inh	eIF4E-4G inh
O=C(Oc1cccc(C(=S)N2CCCCC2)c1)c1ccccc1	28.8	-16.3	i	-7.2
N#Cc1c(-c2ccccc2Cl)noc1/C=C/Nc1ccc(C(=O)O)cc1	-10.8	51.8*	+	-1.4
Cc1cc(-c2sccc2C)nc(-n2cccc2)n1	3.2	?	+	2.6
C=C(C)CCOC(=O)C(CC(=O)O)NCc1ccco1 (configuration not stated)	-10.0	?	+	11.6
N#CCc1cnc2ccccc2n1	12.5	89.3*	+	3.6
Cc1cc(/C=C\c2nc(O)c([N+](=O)[O-])c(=O)[nH]2)c(C)n1-c1ccccc1	-11.9	62.4*	i	7.4
Cc1cc(C(=O)OCC(=O)N2CC(=O)Nc3ccccc32)c(C)n1-c1ccccc1	4.5	3.7*	+	5.0
COc1cccc(NC(=O)CN2CCC(NC(=O)c3ccccc3C)CC2)c1	-11.2	/	/	/
O=C(COC(=O)c1cccc(S(=O)(=O)N2CCCCC2)c1)NCc1cccc(Cl)c1	-2.1	/	/	/
Oc1ccc2ccccc2c1N=Nc1ccccn1	-15.8	1.7	i	1.2
CCS(=O)(=O)NC(=O)C1(C)CCN1C(=O)Cc1ccc(Cl)cc1Cl (configuration not stated)	-2.8	/	/	/
N#C/C(=C\c1ccc(Sc2nc3ccccc3[nH]2)o1)c1ccccc1	-73.4	-8.1	i	/
Cc1nc2cc(-c3sccc3-n3cccc3)nn2c(C)c1C	1.1	2.6	i	0.0
CC(C)C#Cc1cnc2c(c1)C(=O)N([C@@H](C)CO)C[C@@H](C)[C@H](CN(C)Cc1cccc(F)c1)O2	1.3	/	/	/
Cc1cnc(C=O)c2cccc([N+](=O)[O-])c12	8.7	/	/	/
COc1ccc(OC)c(C2=C/C(=C/c3ccccn3)C(=O)O2)c1	-41.5	90.7*	i	-3.5
COc1ccc(C(c2nnnn2-c2ccc3c(c2)OCCO3)N2CCN(C/C=C/c3ccccc3)CC2)cc1 (configuration not stated)	2.5	/	/	/
CC1(C(=O)NS(=O)(=O)c2ccc(Br)cc2)CCN1C(=O)CCc1ccccc1 (configuration not stated)	-1.8	/	/	/
O=C(Nc1c(-c2ccccc2)nc2ccc(Cl)cn12)c1cccs1	-10.8	50.6*	+	3.9
COC(=O)C1=C(C)NC(=O)/C1=C\c1cc(C)n(-c2ccccc2F)c1C	12.8	11.3	i	-0.8
O=C(COC(=O)c1cccc(S(=O)(=O)N2CCc3ccccc3C2)c1)NCc1ccco1	-19.8	87.4*	+	-24.2
CCCCN(C=O)c1c(CC)nc2c(OCc3ccc(S(C)(=O)=O)cc3)cccn12	4.3	/	/	/
Cc1ccc(NC(=O)Nc2nnc(CSCCOc3ccc(Cl)cc3)s2)cc1	-30.0	83.9	+	-5.3
CC(=O)C1=C(C)NC(SCC(=O)c2ccc(Cl)c(Cl)c2)=C(C#N)C1c1ccco1 (configuration not stated)	-31.6	71.0*	+	/
CS(=O)(=O)N1N=C(c2cccs2)CC1c1ccccc1O (configuration not stated)	-10.2	59.3*	+	5.2
CC1=C(C#N)C(=O)OC(C)(C)C1	86.8	121.5*	+	-0.1
C=CCN1C=C2C(=O)C(C)(OC(=O)CC)C(=O)C=C2C=C1CCCC (configuration not stated)	22.8	82.6	+	97.0*
COc1ccc2c(c1)c(CC(=O)Nc1ccc(C(C)=O)cc1)c(C)n2C(=O)c1ccc(Cl)cc1	-10.0	52.9*	+	-2.1
Cc1csc(N/N=C/c2ccc(O)c([N+](=O)[O-])c2)n1	-27.0	68.1*	+	15.3
CC(=O)c1c(Cl)nc2cccc3c2c1-c1ccccc1C3=O	50.0*	-1.5	i	/
